PNC assembly inh: High Content Assay for Compounds that inhibit the Assembly of the Perinucleolar Compartment | 140,000 tested, 3.1% active | activity change (PNC), negative = inhibition, % at 10 µM | AID 2417, 2010 | PC3M PTB-GFP, PNC prevalence imaging, 16 h; hits give low values;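 active = readout at or below -70, meaning at least 70% loss of cells showing the perinucleolar compartment, a nuclear body marking cancer cells; inconclusive = readout between -30 and a set limit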;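 also: plate controls were DMSO wells for no effect and camptothecin positive control wells for full effect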
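Compounds are pinned in duplicate onto adhered PC3M cells stably expressing GFP-tagged PTB and incubated 16 h at 37 C. Cells are then fixed, nuclei stained with Hoechst, and PNC-positive cells counted.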
ALDH1A1 block: qHTS Assay for Inhibitors of Aldehyde Dehydrogenase 1 (ALDH1A1). Purified ALDH1A1, NADH fluorescence, propionaldehyde substrate. Potency, µM (series often up to 75.3 µM), for inactives: top-dose activity, negative = inhibition, hits mostly inhibitors. 220,000 tested, 7.3% active. AID 1030, 2008;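 also: potency is read from the fitted curve at half-maximal effect; plate controls were no enzyme wells and a reference inhibitor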
Target sequence (P00352 whole entry, looked up): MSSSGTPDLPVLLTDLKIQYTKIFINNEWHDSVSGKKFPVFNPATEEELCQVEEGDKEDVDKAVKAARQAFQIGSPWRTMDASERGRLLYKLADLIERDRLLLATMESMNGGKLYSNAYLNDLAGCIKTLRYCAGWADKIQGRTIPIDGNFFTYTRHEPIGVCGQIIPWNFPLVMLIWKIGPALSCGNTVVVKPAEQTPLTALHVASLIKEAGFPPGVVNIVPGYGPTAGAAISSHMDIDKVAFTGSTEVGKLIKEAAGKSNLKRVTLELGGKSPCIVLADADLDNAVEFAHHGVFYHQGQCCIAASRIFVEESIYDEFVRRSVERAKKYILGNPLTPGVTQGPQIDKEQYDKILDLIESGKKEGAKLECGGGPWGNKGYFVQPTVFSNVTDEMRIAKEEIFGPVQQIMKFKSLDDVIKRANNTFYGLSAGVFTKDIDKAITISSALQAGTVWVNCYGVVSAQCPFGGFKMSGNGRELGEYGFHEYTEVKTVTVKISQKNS
HPGD inh: qHTS Assay for Inhibitors of HPGD (15-Hydroxyprostaglandin Dehydrogenase); Potency, µM, for inactives: top-dose activity change, negative = inhibition, most hits filed as inhibitors; 150,000 tested, 4.3% active; 15-hydroxyprostaglandin dehydrogenase [NAD(+)] (Homo sapiens), P15428; purified HPGD, NADH fluorescence kinetic, PGE2 substrate; also: potency is read from the fitted curve at half-maximal effect
Target sequence (P15428 whole entry, looked up): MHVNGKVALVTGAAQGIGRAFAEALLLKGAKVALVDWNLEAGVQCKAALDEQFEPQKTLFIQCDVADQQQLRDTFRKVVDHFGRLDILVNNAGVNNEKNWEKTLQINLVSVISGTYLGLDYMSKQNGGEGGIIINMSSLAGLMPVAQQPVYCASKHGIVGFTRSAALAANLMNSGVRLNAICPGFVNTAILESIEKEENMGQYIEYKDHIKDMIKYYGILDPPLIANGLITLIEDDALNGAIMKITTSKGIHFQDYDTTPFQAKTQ
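20 nM HPGD preincubated 15 min at room temperature with compound in 50 mM Tris-HCl pH 8, 0.01% Tween 20. Started with 1 mM NAD+ and 30 uM prostaglandin E2; NADH fluorescence (360/450 nm) read 5 times over 30-s intervals, last minus first.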
KinaseGlo FLuc: Counterscreen for Luciferase (Kinase-Glo TM) Inhibition | Luciferin 4-monooxygenase (Photuris pensylvanica), Q27757 | Kinase-Glo luciferase, ATP luminescence, 8 min | Potency, µM (highest dose often 38.3 µM), for the others: top-dose activity change, negative = inhibition, actives largely listed as inhibitors | 200,000 tested, 0.28% active | AID 1379, 2008; active = well fitted inhibition curve with a large enough effect; inconclusive = small, poorly fitted or top-dose-only effect; also: potency is read from the fitted curve at half-maximal effect; nearly all actives have a fitted effect of over 60% in size
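Kinase-Glo luciferase light output from ATP and luciferin was measured with 10 uM ATP, within the enzyme's linear range. Buffer: 50 mM imidazole pH 7.2, 50 mM KCl, 7 mM MgCl2, 0.01% Tween 20, 0.05% BSA; luminescence read after 8 min at ambient temperature.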
Lamin A splicing: qHTS Assay for Modulators of Lamin A Splicing; HeLa LMNA splicing GFP/RFP minigene ratio, 48 h; Potency, µM (titrated, usually from 46.1 µM), inactives show at the highest dose ratio change, negative = inhibition, usual class: inhibitors; 200,000 tested, 0.01% active; AID 1487, 2009; active = well fitted inhibition curve with a large enough effect in the signal ratio, with a control signal flat, not every such curve was filed as active; inconclusive = small, poorly fitted or top-dose-only effect, or effect the other way, or a change in a side signal; the % refers to the signal ratio; also: potency is read from the fitted curve at half-maximal effect
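S3 HeLa stable clones carrying a lamin A-EGFP splicing minigene plus DsRed2 were seeded at 600 cells/well in Opti-MEM with 2% FBS, pin-dosed and incubated 48 h at 37°C. Acumen cytometry (488 nm) gave the GFP/RFP total-intensity ratio.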
Numbers without * were called inactive; [ ] = another dose, or the depositor's remark. A selection: hits, their analogues and other compounds. The true share with any hit is near 10%. Unless noted, calls follow the shape of the dose curve; as a rule, active = well fitted inhibition curve with a large enough effect (not every such curve was filed as active); inconclusive = small, poorly fitted or top-dose-only effect, or another doubt; inactive = no such curve, though single readings can be large or run the other way. Unless noted, % is scaled to controls: 0 for no effect and ±100 for the full control effect.

`S=C(NCc1ccccc1)N1CCn2cccc2C1c1cccnc1` (stereo not given) gave ALDH1A1 block 3.55µM* and KinaseGlo FLuc -3.0%.
Screening COc1cccc(-n2nnc3c(=O)n(CC(=O)N4CCCCC4)cnc32)c1 returned PNC assembly inh 3.9, ALDH1A1 block -2.6%, HPGD inh inconclusive, KinaseGlo FLuc 1.5% and Lamin A splicing 2.9%.
`NC(=O)c1c(NC(=O)CSc2nnc(-c3ccccc3)n2CC2CCCO2)sc2c1CCC2` (stereo not given) gave PNC assembly inh -2.7, ALDH1A1 block 28.2µM*, HPGD inh inconclusive, KinaseGlo FLuc 1.7% and Lamin A splicing -5.7%.
For CCCn1c(-c2ccc(F)cc2)nc2c(NCCCCN(C)C)nc(C)nc21 the results were ALDH1A1 block inconclusive, HPGD inh inconclusive and KinaseGlo FLuc -0.1%.
For O=C(Nc1cccn2ncnc12)C(F)(F)F the results were ALDH1A1 block 1.4%, KinaseGlo FLuc -1.8% and Lamin A splicing 13.1%[46 µM].
`C[C@@H]1CC[C@@]2(OC1)OC1CC3C4CC=C5CC(O)CCC5(C)C4CCC3(C)C1[C@@H]2C` (stereo not given in full) gave ALDH1A1 block -10.9%, HPGD inh -5.8% and KinaseGlo FLuc 2.6%.
`COCCCNC(=O)Cn1cnc2sc(C)c(S(=O)(=O)N3CCN(c4ncccn4)CC3)c2c1=O` gave ALDH1A1 block 9.7%, KinaseGlo FLuc -0.3% and Lamin A splicing 2.6%[46 µM].
Screening CC1(C)CC(=S)Nc2ccccc2S1 returned PNC assembly inh -100.0*, ALDH1A1 block 10µM*, HPGD inh 15.8µM*, KinaseGlo FLuc 2.5% and Lamin A splicing -1.4%.
`Cc1cccc(OCC(=O)OCc2cc(=O)n3nc(C4CCCCC4)sc3n2)c1` gave Lamin A splicing -5.9%[46 µM].
O=C(CN1CCCC1)Nc1ccccc1Cl was read as PNC assembly inh 2.0, ALDH1A1 block 11.6%, HPGD inh inconclusive, KinaseGlo FLuc 5.4% and Lamin A splicing 11.9%.
O=C(NC(Cc1c[nH]c2ccccc12)C(=O)Nc1ccc(OC(F)(F)F)cc1)c1cccs1 (stereo not given) was read as PNC assembly inh -113.0*, ALDH1A1 block -3.4%, HPGD inh -4.1%, KinaseGlo FLuc 0.3% and Lamin A splicing inconclusive.
For N[C@H](CCCP(=O)(O)O)C(=O)O the results were ALDH1A1 block -2.0%, HPGD inh -11.1% and KinaseGlo FLuc 1.1%.
For COc1cccc(CSc2nc3ccccc3cc2C=O)c1 the results were PNC assembly inh inconclusive, ALDH1A1 block inconclusive, HPGD inh 12.6µM*, KinaseGlo FLuc 12.1% and Lamin A splicing inconclusive.
`O=C(NCCCCc1ccccc1)C12CN(Cc3ccccc3)CC1C(c1ccc([N+](=O)[O-])cc1)=NO2` (stereo not given) gave PNC assembly inh 22.1, ALDH1A1 block 11.2µM*, HPGD inh -18.4%, KinaseGlo FLuc 2.3% and Lamin A splicing -16.1%.
`COc1ccccc1C1C(C(=O)c2cc3ccccc3o2)=C(O)C(=O)N1CCN1CCOCC1` (stereo not given) gave PNC assembly inh 20.8, ALDH1A1 block 20µM*, HPGD inh -10.8%, KinaseGlo FLuc -2.9% and Lamin A splicing 2.3%.
`CN(C)S(=O)(=O)c1ccc(NC(=O)CN2CCCc3ccccc32)cc1` gave ALDH1A1 block 17.8µM* and KinaseGlo FLuc 0.6%.
Screening O=C1C(Cl)=C(Nc2ccccc2O)C(=O)N1CCc1ccccc1 returned PNC assembly inh inconclusive, ALDH1A1 block 3.98µM*, HPGD inh 11.2µM*, KinaseGlo FLuc 3.1% and Lamin A splicing -20.7%.
For O=C(/C=C/c1cccc([N+](=O)[O-])c1)N1CCN(c2ccccc2F)CC1 the results were PNC assembly inh 14.3, ALDH1A1 block -7.0%, HPGD inh -2.2%, KinaseGlo FLuc -3.1% and Lamin A splicing 13.7%.
For Cc1cc(C)cc(Oc2nc(-c3ccccc3)cc(C)c2S(C)(=O)=O)c1 the results were PNC assembly inh -112.1*, ALDH1A1 block 14.1µM*, HPGD inh inconclusive, KinaseGlo FLuc -3.8% and Lamin A splicing inconclusive.
Screening CC(c1ccco1)N(C(=O)c1ccccc1NS(=O)(=O)c1cccc([N+](=O)[O-])c1)c1ccccn1 (stereo not given) returned PNC assembly inh -102.3*, ALDH1A1 block inconclusive, HPGD inh -1.4%, KinaseGlo FLuc -1.7% and Lamin A splicing -14.9%.
`Cc1ccc(Oc2ccccc2/C=N/O)cc1` gave PNC assembly inh 13.6, ALDH1A1 block -0.4%, HPGD inh -28.8%, KinaseGlo FLuc -2.6% and Lamin A splicing inconclusive.
`Cc1cccc(N2CCN(C3=NC(=O)C(=C4CCCCC4)S3)CC2)c1` gave PNC assembly inh inconclusive, ALDH1A1 block 6.31µM*, HPGD inh -5.6%, KinaseGlo FLuc 13.9% and Lamin A splicing inconclusive.
`CCN1C(=O)CC(N2CCC(C(=O)N3CCOCC3)CC2)C1=O` (stereo not given) gave PNC assembly inh inconclusive, ALDH1A1 block -2.2%, HPGD inh -11.8%, KinaseGlo FLuc 1.8% and Lamin A splicing 0.9%.
For CC(=O)N1CCOc2cc(S(=O)(=O)NCc3ccc(C)cc3)c(Cl)cc21 the results were Lamin A splicing 9.9%[46 µM].
Screening CC(=O)c1sc2nc(-c3cccs3)cc(C(F)(F)F)c2c1N returned PNC assembly inh 34.6, ALDH1A1 block inconclusive, HPGD inh -29.0%, KinaseGlo FLuc -4.6% and Lamin A splicing 4.8%.
For COc1ccc(C)cc1-n1nnnc1SCC1CCCO1 (stereo not given) the results were PNC assembly inh 49.0, ALDH1A1 block 12.6µM*, HPGD inh -13.4%, KinaseGlo FLuc -1.8% and Lamin A splicing 25.8%.
Screening O=C(/C=C/Nc1ccc(F)cc1)c1ccc(Br)cc1 returned ALDH1A1 block -0.1%, KinaseGlo FLuc -9.8% and Lamin A splicing -6.2%[46 µM].
CC[C@H](C)[C@@H](NC(=O)O[C@@H]1C(=O)c2ccc(OC)cc2O[C@H]1c1cccc(C(F)(F)F)c1)C(=O)OC was read as ALDH1A1 block -2.8%, HPGD inh -1.7% and KinaseGlo FLuc -1.0%.
`O=C(C[n+]1ccc(Cc2ccccc2)cc1)Nc1ccc([N+](=O)[O-])cc1Cl` gave ALDH1A1 block 20µM*, KinaseGlo FLuc -2.2% and Lamin A splicing inconclusive.
Screening NC(=O)c1ccccc1N/C=C/C(=O)c1ccc(F)cc1 returned PNC assembly inh inconclusive, ALDH1A1 block inconclusive, HPGD inh -20.9%, KinaseGlo FLuc 7.94µM* and Lamin A splicing 12.2%.
Cc1sc(NC(=S)Nc2ccc(F)cc2)c(C(N)=O)c1C was read as ALDH1A1 block 10µM*, KinaseGlo FLuc 2.8% and Lamin A splicing 11.4%[46 µM].
For Cc1ccc(C(=O)NC2CC3CCCC(C2)N3C(=S)NCc2ccco2)cc1 (stereo not given) the results were ALDH1A1 block 22.4µM* and KinaseGlo FLuc -1.9%.
CCC1=C2CC[C@H]3C(=O)NC(=O)[C@H]3[C@H]2[C@@]2(Cc3ccccc3)C(=NCC3CC3)OC(=O)N2C1=O was read as ALDH1A1 block -0.8%, HPGD inh -5.9% and KinaseGlo FLuc -2.8%.
CCOC(=O)c1ccc(NC(=O)CC2OCCN(CC)C2=O)cc1 (stereo not given) was read as PNC assembly inh -25.5, ALDH1A1 block 1.78µM*, HPGD inh -5.0%, KinaseGlo FLuc -0.8% and Lamin A splicing -12.4%.
For CC(/C=C/C=C/c1ccccc1)=N\NC(=O)c1cccnc1 the results were ALDH1A1 block inconclusive and KinaseGlo FLuc 2.0%.

Screening results (PubChem)
